Results filed as inconclusive are left out. Where a call stands in place of a potency, no number is given. The source made the active and inactive calls. Calls follow the shape of the dose curve; as a rule, active = well fitted inhibition curve with a large enough effect; inconclusive = small, poorly fitted or top-dose-only effect; inactive = flat fitted curve, though single readings scatter.
Assays:
Test in all cases: qHTS profiling for inhibitors of Plasmodium falciparum proliferation (AID 504749); also: nearly all actives have a fitted effect of over 60% in size
Conditions in all cases: P. falciparum in erythrocytes, SYBR Green DNA, 72 h; series mostly up to 28.7 µM
CP215 = system: CP215
In short: (§1)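 In a 72 h erythrocytic culture (37 C, humidified, 5% CO2) at 2.5% hematocrit and 0.3% starting parasitemia, compounds were tested; SYBR Green I in detergent lysis buffer stained parasite DNA overnight.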

CP217 = system: CP217
In short: as §1

CP237 = system: CP237
In short: as §1

CP238 = system: CP238
In short: as §1

CP247 = system: CP247
In short: as §1

CP250 = system: CP250
In short: as §1

CP252 = system: CP252
In short: as §1

CP256 = system: CP256
In short: as §1

CP260 = system: CP260
In short: as §1

CP262 = system: CP262
In short: as §1

CP265 = system: CP265
In short: as §1

CP266 = system: CP266
In short: as §1

CP268 = system: CP268
In short: as §1

CP269 = system: CP269
In short: as §1

CP286 = system: CP286
In short: as §1

CP291 = system: CP291
In short: as §1

CP297 = system: CP297
In short: as §1

CP305 = system: CP305
In short: as §1

CP315 = system: CP315
In short: as §1

CP325 = system: CP325
In short: as §1
Potency is read from the fitted curve at half-maximal effect.

Row | SMILES | Potency (CP215) | Potency (CP217) | Potency (CP237) | Potency (CP238) | Potency (CP247) | Potency (CP250) | Potency (CP252) | Potency (CP256) | Potency (CP260) | Potency (CP262) | Potency (CP265) | Potency (CP266) | Potency (CP268) | Potency (CP269) | Potency (CP286) | Potency (CP291) | Potency (CP297) | Potency (CP305) | Potency (CP315) | Potency (CP325)
1 | O=C(NC(Cc1cc(=O)[nH]c2ccccc12)C(=O)O)c1ccc(Cl)cc1 (stereo unspecified) | inactive | inactive | inactive | inactive | inactive | inactive | inactive | inactive | inactive | inactive | inactive | inactive | inactive | inactive | inactive | inactive | inactive | inactive | inactive | inactive
2 | O=C(CS(=O)Cc1ccco1)NCC=CCOc1cc(CN2CCCCC2)ccn1 (stereo unspecified) | inactive | inactive | inactive | inactive | inactive | inactive | inactive |  | inactive | inactive | inactive | inactive | inactive | inactive | inactive | inactive |  | inactive | inactive | inactive
3 | C[C@H](Cn1cnc2c(N)ncnc21)OCP(=O)(O)O | inactive | inactive | inactive | inactive | inactive | inactive | inactive | inactive |  | inactive | inactive | inactive | inactive | inactive | inactive | inactive | inactive | inactive | inactive | inactive
4 | CC[C@]1(O)C[C@H]2CN(CCc3c([nH]c4ccccc34)[C@@](C(=O)OC)(c3cc4c(cc3OC)N(C=O)[C@H]3[C@@](O)(C(=O)OC)[C@H](OC(C)=O)[C@]5(CC)C=CCN6CC[C@]43[C@@H]65)C2)C1 |  | 4.47 µM (active) | 0.0501 µM (active) | 2.24 µM (active) |  | 3.55 µM (active) | 3.55 µM (active) | 2.24 µM (active) | 0.0794 µM (active) |  |  |  |  |  | 0.0708 µM (active) | 3.38 µM (active) | 3.01 µM (active) |  |  | 
5 | Cc1cc(=O)oc2cc(O)ccc12 | inactive |  | inactive |  |  |  |  |  |  |  |  | inactive | inactive | inactive |  | inactive |  | inactive | inactive | inactive
6 | CCC[C@@H]1C[C@@H](C(=O)N[C@@H]([C@H]2O[C@H](SC)[C@H](O)[C@@H](O)[C@H]2O)[C@@H](C)O)N(C)C1 | 2.69 µM (active) |  |  |  |  | inactive |  | 0.398 µM (active) |  | 2.39 µM (active) |  |  |  |  |  |  |  |  |  | 
7 | O=C(O)c1cn(-c2ccc(F)cc2)c2cc(N3CCNCC3)c(F)cc2c1=O |  | inactive |  |  | inactive | inactive |  |  |  |  |  | inactive |  |  |  |  |  |  |  | 
8 | O=C(OC1C[C@H]2CC[C@@H](C1)[N+]21CCCC1)C(O)(c1ccccc1)c1ccccc1 (stereo partly specified) |  |  |  | 3.55 µM (active) |  |  |  | 3.55 µM (active) |  | 4.26 µM (active) | 3.98 µM (active) |  |  |  | 3.98 µM (active) |  |  | 4.26 µM (active) |  | 
9 | Cc1ccc(NC(=O)c2ccc(CN3CCN(C)CC3)cc2)cc1Nc1nccc(-c2cccnc2)n1 |  | 11.2 µM (active) | 8.91 µM (active) |  |  |  |  |  |  |  |  |  |  | 15.1 µM (active) | 11.2 µM (active) |  |  |  |  | 
10 | CN(C)C(=O)COC(=O)Cc1ccc(OC(=O)c2ccc(N=C(N)N)cc2)cc1 |  | inactive | inactive | inactive | inactive | inactive | inactive | inactive | inactive | inactive | inactive | inactive | inactive | inactive | inactive | inactive | inactive | inactive | inactive | inactive
11 | Cc1nc2n(c(=O)c1CCN1CCC(c3noc4cc(F)ccc34)CC1)CCCC2 | inactive | inactive |  | inactive | inactive | inactive | inactive | inactive |  | inactive | inactive | inactive | inactive | inactive |  | inactive | inactive | inactive | inactive | inactive
12 | CNC[C@H](O)c1ccc(O)c(O)c1 |  | inactive | inactive | inactive | inactive | inactive | inactive | inactive | inactive | inactive | inactive | inactive | inactive | inactive | inactive | inactive | inactive | inactive | inactive | inactive
13 | CCc1nc(N)nc(N)c1-c1ccc(Cl)cc1 |  |  |  | inactive |  | inactive |  | inactive | inactive | inactive | inactive | inactive | inactive | inactive | inactive | inactive |  | inactive | inactive | inactive
14 | CCCCCCCCOc1ccccc1C(=O)Nc1ccc(C(=O)OCC[N+](C)(CC)CC)cc1 |  | 10 µM (active) | 7.94 µM (active) | 8.91 µM (active) | 10 µM (active) |  |  |  | 7.08 µM (active) | inactive |  |  |  |  | 6.31 µM (active) |  |  |  |  | 
15 | CN1CCC(=C2c3ccccc3CCc3sccc32)CC1 |  |  |  |  |  | inactive |  |  |  | inactive |  |  |  |  |  |  | inactive |  | inactive | 
16 | c1ccc2[nH]c(-c3cscn3)nc2c1 | inactive | inactive | inactive | inactive |  |  | inactive | inactive | inactive | inactive | inactive | inactive | inactive | inactive | inactive | inactive |  | inactive | inactive | inactive

— PubChem BioAssay (NCATS)
